Inconclusive results are not listed. The source made the active and inactive calls. How the source made its calls, unless noted: active means hit-call score of the fitted dose curve at least 0.9, where 1 is the maximum; inactive means score below 0.9.

The nature of assay [1]: ATG_PBREM_CIS: Attagene CIS-FACTORIAL HepG2 Assay for human Phenobarbital-responsive Enhancer Module (PBREM) (AID 2282955). The conditions noted are these: HepG2 PBREM cis-reporter, Attagene multiplexed transcription; actives raise or lower the signal. A digest of the protocol:
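Endogenous transcription factors in human liver HepG2 cells drive a PBREM cis-element reporter, whose transcript level after 24 h treatment is quantified by RT-PCR with capillary electrophoresis; activity fitted in both directions against DMSO.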

For assay [2], the target named is Paired box protein Pax-6 (Homo sapiens) (UniProt P26367). Put plainly: ATG_Pax6_CIS: Attagene CIS-FACTORIAL HepG2 Assay for human Paired Box 6 (PAX6) (AID 2282956). The conditions noted are these: HepG2 CIS-FACTORIAL PAX6 reporter transcription, RNA readout; actives raise or lower the signal. Summed up: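 Transient MRTU transfection of HepG2 → compound exposure 24 h → TriZol RNA, oligo(dT) RT → PCR, 6-FAM primer extension, HpaI cut → capillary electrophoresis; activity fitted both directions against DMSO.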

Assay [3] can be described thus: ATG_PXRE_CIS: Attagene CIS-FACTORIAL HepG2 Assay for human Pregnane X Receptor Element (PXRE) (AID 2282957). The conditions noted are these: HepG2 Attagene CIS-FACTORIAL PXRE reporter, mRNA; actives raise or lower the signal. Summed up:
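Cells: HepG2, transiently transfected reporter units under cis promoter control. Exposure: 24 h. Detection: reporter mRNA via RT-PCR/CE fluorescence; bidirectional fitting, DMSO-referenced.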

Assay [4] can be described thus: ATG_PPRE_CIS: Attagene CIS-FACTORIAL HepG2 Assay for human Peroxisome Proliferator-activated Response Element (PPRE) (AID 2282958). Conditions: HepG2 PPRE cis-element reporter, Attagene transcription factor profiling; actives raise or lower the signal. Summed up:
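HepG2, transient MRTU transfection (cis promoter elements, endogenous TFs). 24 h dosing. RNA → oligo(dT) RT → PCR → 6-FAM primer extension → HpaI digest → CE. Bidirectional fit vs DMSO.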

Assay [5] in a line: ATG_RORE_CIS: Attagene CIS-FACTORIAL HepG2 Assay for human RAR-related Orphan Receptor Element (RORE) (AID 2282959). Conditions: HepG2 Attagene cis-factorial RORE reporter, mRNA; actives raise or lower the signal. A digest of the protocol:
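Transient MRTU transfection of human HepG2 liver cells (FuGene 6); 24 h compound exposure; TriZol RNA, oligo(dT) RT, PCR, FAM labeling, HpaI cut, CE fragment analysis. DMSO = negative control/baseline.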

Assay [6] in a line: ATG_Sox_CIS: Attagene CIS-FACTORIAL HepG2 Assay for human SRY-box transcription factor (SOX) (AID 2282960). Conditions: HepG2 Attagene cis-factorial SOX reporter, mRNA; actives raise or lower the signal. Summed up:
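Endogenous factor activity in human liver HepG2 cells carrying transfected cis-regulated reporter units. RNA taken 24 h post-dose, reverse-transcribed, PCR-amplified and sized by capillary electrophoresis. Gain or loss of signal fitted relative to DMSO.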

For assay [7], the target named is Transcription factor Sp1 (Homo sapiens) (UniProt P08047). Put plainly: ATG_Sp1_CIS: Attagene CIS-FACTORIAL HepG2 Assay for human Specificity Protein 1 (Sp1) (AID 2282961). Conditions: HepG2 Sp1 cis-reporter transcription, actives raise or lower the signal. Summed up: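 Transient MRTU-transfected HepG2, 24 h compound exposure. Total RNA → oligo(dT) RT → PCR of reporter → 6-FAM primer extension → HpaI digest → CE. Endpoint fitted both directions vs DMSO.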

In assay [8] the target is Signal transducer and activator of transcription 3 (Homo sapiens) (UniProt P40763). Put plainly: ATG_STAT3_CIS: Attagene CIS-FACTORIAL HepG2 Assay for human Signal Transducer and Activator of Transcription 3 (STAT3) (AID 2282963). The conditions noted are these: HepG2, Attagene cis-factorial STAT3 reporter transcription; actives raise or lower the signal. Summed up:
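Transcript-level reporter assay. HepG2 transient MRTU transfection, 24 h exposure, fluorescence detection after RT-PCR and CE; DMSO baseline.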

The nature of assay [9]: ATG_TA_CIS: Attagene CIS-FACTORIAL HepG2 Assay for human TA Basal Promoter (AID 2282964). Conditions: HepG2 Attagene CIS-factorial TA basal promoter reporter; actives raise or lower the signal. A digest of the protocol: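 Background internal-marker endpoint from a 52-component HepG2 cis-reporter panel. Cells treated 24 h; reporter transcripts quantified via RT-PCR and CE fluorescence against DMSO baseline.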

Assay [10] can be described thus: ATG_TCF_b_cat_CIS: Attagene CIS-FACTORIAL HepG2 Assay for human T-Cell-Factor with beta-catenin (TCF/b-cat) (AID 2282965). The conditions noted are these: HepG2 TCF/beta-catenin cis-reporter transcription, actives raise or lower the signal. A digest of the protocol: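 HepG2 cells transiently transfected with multiple cis-promoter-regulated reporter transcription units, so endogenous transcription factor activity is measured. Reporter mRNA read 24 hours after dosing by RT-PCR, fluorescent labelling and capillary electrophoresis; bidirectional fitting against DMSO.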

Assay [11] in a line: ATG_TAL_CIS: Attagene CIS-FACTORIAL HepG2 Assay for human TAL Basal Promoter (AID 2282966).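 Further: background control endpoint measuring basal TAL promoter reporter mRNA not a specific factor.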 The conditions noted are these: HepG2 Attagene cis-factorial TAL promoter reporter; actives raise or lower the signal. A digest of the protocol:
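RT-PCR plus capillary electrophoresis quantifies reporter mRNA induction in transiently transfected HepG2 cells after 24 h chemical treatment. DMSO serves as negative control and baseline for bidirectional fitting.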

Assay [12] in a line: ATG_TGFb_CIS: Attagene CIS-FACTORIAL HepG2 Assay for human Transforming Growth Factor (TGF) (AID 2282967). The conditions noted are these: HepG2 Attagene CIS TGFb reporter, mRNA transcription; actives raise or lower the signal. Summed up:
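Liver HepG2 line, cis-factorial reporter panel, 24 h dosing. Quantitation: RT-PCR products labeled with 6-FAM, cut with HpaI, resolved by capillary electrophoresis; DMSO-referenced bidirectional analysis.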

A short description of assay [13]: ATG_VDRE_CIS: Attagene CIS-FACTORIAL HepG2 Assay for human Vitamin D Receptor Element (VDRE) (AID 2282968). Conditions: HepG2 VDRE cis-reporter transcription, actives raise or lower the signal. Summed up:
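RT-PCR/CE readout of reporter mRNA; HepG2, transient transfection, 24 h dosing; DMSO baseline; bidirectional analysis.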

The target of assay [14] is Estrogen receptor (Homo sapiens) (UniProt P03372). Description: ATG_ERa_TRANS: Attagene TRANS-FACTORIAL HepG2 Assay for human Estrogen Receptor alpha (ERa) (AID 2282970; active means hit-call score of the fitted dose curve at least 0.9, where 1 is the maximum). The conditions noted are these: HepG2 Attagene TRANS ERa GAL4 reporter, mRNA. Summed up:
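Cells: HepG2, transiently transfected. Construct: GAL4-UAS reporter units regulated by exogenous NR-Gal4 chimeras. Time: 24 h. Detection: reporter mRNA by RT-PCR, capillary electrophoresis, fluorescence. Baseline: DMSO, upward fitting.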

The target in assay [15] is X-box-binding protein 1 (Homo sapiens) (UniProt P17861). Put plainly: ATG_Xbp1_CIS: Attagene CIS-FACTORIAL HepG2 Assay for human X-box Binding Protein 1 (XBP1) (AID 2282972). Conditions: HepG2 XBP1 cis-element reporter, Attagene multiplex; actives raise or lower the signal. A digest of the protocol:
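HepG2, transient MRTU transfection (cis-promoter driven), 24 h compound exposure. Total RNA → oligo(dT) RT → PCR → 6-FAM labeling → HpaI cut → CE. Bidirectional fit vs DMSO.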

In assay [16] the target is Nuclear receptor subfamily 1 group I member 3 (Homo sapiens) (UniProt Q14994). Description: ATG_CAR_TRANS: Attagene TRANS-FACTORIAL HepG2 Assay for human Constitutive Androstane Receptor (CAR) (AID 2282969; active means hit-call score of the fitted dose curve at least 0.9, where 1 is the maximum;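 further: activators raise reporter mRNA above DMSO so AC50 marks induction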). The conditions noted are these: HepG2 Attagene TRANS-FACTORIAL CAR reporter. Summed up:
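HepG2 cells transiently transfected with multiplexed GAL4-UAS reporter units expressing chimeric NR-Gal4 proteins; compound exposure 24 h. Reporter mRNA measured by RT-PCR, 6-FAM labelling, HpaI digestion and capillary electrophoresis; gain-of-signal fitted against DMSO baseline.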

Assay [17] addresses Androgen receptor (Homo sapiens) (UniProt P10275). Description: ATG_AR_TRANS: Attagene TRANS-FACTORIAL HepG2 Assay for human Androgen Receptor (AR) (AID 2282973; active means hit-call score of the fitted dose curve at least 0.9, where 1 is the maximum). Conditions: HepG2 Attagene TRANS-FACTORIAL AR reporter transcription. Summed up:
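Transcriptional activity of an exogenous AR–Gal4 fusion read as GAL4-UAS reporter transcript levels in transfected human HepG2 cells after 24 h dosing. Detection via RT-PCR, 6-FAM labelling, HpaI digest and capillary electrophoresis; increase over DMSO baseline.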

Assay [18] is described as follows: ATG_M_19_TRANS: Attagene TRANS-FACTORIAL HepG2 Assay for M19 Transcription Factor (Internal Marker) (AID 2282974; active means hit-call score of the fitted dose curve at least 0.9, where 1 is the maximum). The conditions noted are these: HepG2 Attagene TRANS-FACTORIAL M19 internal marker reporter. A digest of the protocol:
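Fluorescence of 6-FAM-labelled reporter cDNA fragments, separated by capillary electrophoresis, served as the readout. These derived from HepG2 cells carrying transfected GAL4-UAS reporter units after 24 h dosing, with DMSO as negative control.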

The nature of assay [19]: ATG_SREBP_CIS: Attagene CIS-FACTORIAL HepG2 Assay for human Sterol Regulatory Element Binding (SREBP) (AID 2282962). The conditions noted are these: HepG2 Attagene cis-factorial SREBP reporter, mRNA; actives raise or lower the signal. A digest of the protocol: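 Transfected HepG2 (cis-regulated reporter library, endogenous TFs) → compound 24 h → total RNA → oligo(dT) RT → reporter-specific PCR → FAM primer extension, HpaI cut → CE fluorescence. Fit bidirectional vs DMSO.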

In assay [20] the target is Steroid hormone receptor ERR1 (Homo sapiens) (UniProt P11474). Put plainly: ATG_ERRa_TRANS: Attagene TRANS-FACTORIAL HepG2 Assay for human Estrogen-Related Receptor alpha (ERRa) (AID 2282971; active means hit-call score of the fitted dose curve at least 0.9, where 1 is the maximum). The conditions noted are these: HepG2 Attagene TRANS reporter, ERRa transactivation. Summed up: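 Reporter transcripts from ERRa-Gal4 chimera activity measured in transiently transfected human HepG2 cells 24 hours after dosing, using RT-PCR with 6-FAM primer extension, HpaI digestion and capillary electrophoresis; DMSO is baseline.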
Sequence of Steroid hormone receptor ERR1 (Homo sapiens) (P11474 whole entry, looked up, the tested form may be a part): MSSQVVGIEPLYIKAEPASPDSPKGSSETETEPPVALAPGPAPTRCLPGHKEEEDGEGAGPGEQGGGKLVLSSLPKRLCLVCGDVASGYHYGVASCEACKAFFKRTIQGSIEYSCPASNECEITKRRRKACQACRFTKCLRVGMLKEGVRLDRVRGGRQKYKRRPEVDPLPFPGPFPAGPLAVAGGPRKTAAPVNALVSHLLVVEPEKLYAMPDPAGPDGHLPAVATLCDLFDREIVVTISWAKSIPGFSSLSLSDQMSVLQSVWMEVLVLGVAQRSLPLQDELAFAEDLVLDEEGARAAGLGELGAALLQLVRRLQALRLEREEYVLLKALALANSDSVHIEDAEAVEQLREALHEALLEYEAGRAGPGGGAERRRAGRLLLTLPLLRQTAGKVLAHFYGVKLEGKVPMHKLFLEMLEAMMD

Sequence of Transcription factor Sp1 (Homo sapiens) (P08047 whole entry, looked up): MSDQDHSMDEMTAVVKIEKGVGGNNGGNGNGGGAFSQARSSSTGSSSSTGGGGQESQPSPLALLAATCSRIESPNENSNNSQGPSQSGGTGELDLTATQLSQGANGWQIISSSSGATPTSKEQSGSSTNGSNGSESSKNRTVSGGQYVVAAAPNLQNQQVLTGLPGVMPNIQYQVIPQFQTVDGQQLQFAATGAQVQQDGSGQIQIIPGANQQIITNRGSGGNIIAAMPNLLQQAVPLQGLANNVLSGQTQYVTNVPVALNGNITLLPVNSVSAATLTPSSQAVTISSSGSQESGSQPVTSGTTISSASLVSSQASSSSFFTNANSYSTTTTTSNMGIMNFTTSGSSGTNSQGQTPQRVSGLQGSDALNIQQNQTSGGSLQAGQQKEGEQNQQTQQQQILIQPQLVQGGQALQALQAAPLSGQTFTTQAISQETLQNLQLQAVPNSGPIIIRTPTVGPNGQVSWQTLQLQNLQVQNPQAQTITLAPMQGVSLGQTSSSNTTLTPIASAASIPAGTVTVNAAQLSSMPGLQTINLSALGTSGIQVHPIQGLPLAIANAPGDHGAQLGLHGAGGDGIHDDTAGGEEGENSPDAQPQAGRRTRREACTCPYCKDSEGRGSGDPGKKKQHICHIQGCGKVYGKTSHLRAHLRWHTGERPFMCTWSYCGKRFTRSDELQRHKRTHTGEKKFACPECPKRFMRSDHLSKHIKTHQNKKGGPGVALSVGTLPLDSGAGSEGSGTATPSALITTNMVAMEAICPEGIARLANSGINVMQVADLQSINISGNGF
Sequence of X-box-binding protein 1 (Homo sapiens) (P17861 whole entry, looked up): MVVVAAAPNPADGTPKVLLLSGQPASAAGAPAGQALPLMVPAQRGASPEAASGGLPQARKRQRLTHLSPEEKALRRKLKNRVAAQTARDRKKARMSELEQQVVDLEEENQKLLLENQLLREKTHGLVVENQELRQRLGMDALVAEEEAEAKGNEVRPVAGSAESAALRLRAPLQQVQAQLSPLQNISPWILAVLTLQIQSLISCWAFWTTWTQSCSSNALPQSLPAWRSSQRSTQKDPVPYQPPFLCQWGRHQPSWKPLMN
Sequence of Estrogen receptor (Homo sapiens) (P03372 whole entry, looked up, the tested form may be a part): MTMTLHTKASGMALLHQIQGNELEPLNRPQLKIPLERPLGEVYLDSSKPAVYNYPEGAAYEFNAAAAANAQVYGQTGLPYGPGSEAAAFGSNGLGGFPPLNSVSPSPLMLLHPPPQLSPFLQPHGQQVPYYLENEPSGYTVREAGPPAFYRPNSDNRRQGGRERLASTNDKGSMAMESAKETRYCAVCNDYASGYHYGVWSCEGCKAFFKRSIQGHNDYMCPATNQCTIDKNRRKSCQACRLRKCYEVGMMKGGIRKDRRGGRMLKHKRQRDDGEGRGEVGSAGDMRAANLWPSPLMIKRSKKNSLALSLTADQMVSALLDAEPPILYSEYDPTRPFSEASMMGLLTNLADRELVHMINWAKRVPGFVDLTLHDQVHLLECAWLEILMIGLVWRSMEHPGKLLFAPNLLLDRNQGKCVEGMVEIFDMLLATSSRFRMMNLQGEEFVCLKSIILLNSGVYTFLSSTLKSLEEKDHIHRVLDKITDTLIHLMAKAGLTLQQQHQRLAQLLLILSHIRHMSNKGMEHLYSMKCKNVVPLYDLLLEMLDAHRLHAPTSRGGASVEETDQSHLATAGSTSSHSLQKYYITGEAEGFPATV
Sequence of Signal transducer and activator of transcription 3 (Homo sapiens) (P40763 whole entry, looked up): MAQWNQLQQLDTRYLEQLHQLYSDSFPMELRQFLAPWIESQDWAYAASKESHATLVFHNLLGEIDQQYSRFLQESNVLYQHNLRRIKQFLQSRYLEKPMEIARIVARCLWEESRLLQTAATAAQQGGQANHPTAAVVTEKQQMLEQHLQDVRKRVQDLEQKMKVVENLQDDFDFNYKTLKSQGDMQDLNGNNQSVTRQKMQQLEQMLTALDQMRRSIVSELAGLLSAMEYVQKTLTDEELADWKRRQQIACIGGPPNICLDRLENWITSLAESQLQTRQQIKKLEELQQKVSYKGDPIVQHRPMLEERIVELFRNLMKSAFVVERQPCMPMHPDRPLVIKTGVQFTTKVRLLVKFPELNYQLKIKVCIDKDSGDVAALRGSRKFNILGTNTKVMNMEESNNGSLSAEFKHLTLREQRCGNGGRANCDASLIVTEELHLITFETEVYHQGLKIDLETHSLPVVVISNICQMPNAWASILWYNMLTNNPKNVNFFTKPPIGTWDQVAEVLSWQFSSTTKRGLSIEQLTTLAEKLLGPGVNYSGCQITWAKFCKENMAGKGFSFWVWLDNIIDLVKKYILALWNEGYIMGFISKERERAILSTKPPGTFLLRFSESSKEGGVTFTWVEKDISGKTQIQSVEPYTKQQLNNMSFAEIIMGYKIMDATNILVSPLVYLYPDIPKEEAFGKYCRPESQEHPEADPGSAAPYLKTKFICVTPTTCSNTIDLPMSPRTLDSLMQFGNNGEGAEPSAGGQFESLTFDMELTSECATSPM
Sequence of Nuclear receptor subfamily 1 group I member 3 (Homo sapiens) (Q14994 whole entry, looked up, the tested form may be a part): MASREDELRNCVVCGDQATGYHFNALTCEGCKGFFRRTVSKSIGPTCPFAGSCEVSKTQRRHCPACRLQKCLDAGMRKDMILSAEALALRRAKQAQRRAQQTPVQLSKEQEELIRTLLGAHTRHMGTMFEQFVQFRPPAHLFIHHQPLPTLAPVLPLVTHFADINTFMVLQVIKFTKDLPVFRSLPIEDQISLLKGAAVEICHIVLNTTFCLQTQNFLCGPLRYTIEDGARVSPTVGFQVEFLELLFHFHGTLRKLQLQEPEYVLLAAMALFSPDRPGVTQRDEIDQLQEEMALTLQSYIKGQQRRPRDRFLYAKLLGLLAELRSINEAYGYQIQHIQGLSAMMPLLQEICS
Sequence of Paired box protein Pax-6 (Homo sapiens) (P26367 whole entry, looked up): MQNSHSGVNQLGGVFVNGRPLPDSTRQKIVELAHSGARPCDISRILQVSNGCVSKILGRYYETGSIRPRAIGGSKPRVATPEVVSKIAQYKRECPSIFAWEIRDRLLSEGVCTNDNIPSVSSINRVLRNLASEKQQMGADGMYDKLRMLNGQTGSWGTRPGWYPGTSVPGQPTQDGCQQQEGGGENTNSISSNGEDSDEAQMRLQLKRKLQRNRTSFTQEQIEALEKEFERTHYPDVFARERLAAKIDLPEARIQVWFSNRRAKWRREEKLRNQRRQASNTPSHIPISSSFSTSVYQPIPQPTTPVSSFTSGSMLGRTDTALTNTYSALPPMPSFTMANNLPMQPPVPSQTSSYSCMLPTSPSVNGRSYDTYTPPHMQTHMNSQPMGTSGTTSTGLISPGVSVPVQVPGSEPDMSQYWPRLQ
Sequence of Androgen receptor (Homo sapiens) (P10275 whole entry, looked up, the tested form may be a part): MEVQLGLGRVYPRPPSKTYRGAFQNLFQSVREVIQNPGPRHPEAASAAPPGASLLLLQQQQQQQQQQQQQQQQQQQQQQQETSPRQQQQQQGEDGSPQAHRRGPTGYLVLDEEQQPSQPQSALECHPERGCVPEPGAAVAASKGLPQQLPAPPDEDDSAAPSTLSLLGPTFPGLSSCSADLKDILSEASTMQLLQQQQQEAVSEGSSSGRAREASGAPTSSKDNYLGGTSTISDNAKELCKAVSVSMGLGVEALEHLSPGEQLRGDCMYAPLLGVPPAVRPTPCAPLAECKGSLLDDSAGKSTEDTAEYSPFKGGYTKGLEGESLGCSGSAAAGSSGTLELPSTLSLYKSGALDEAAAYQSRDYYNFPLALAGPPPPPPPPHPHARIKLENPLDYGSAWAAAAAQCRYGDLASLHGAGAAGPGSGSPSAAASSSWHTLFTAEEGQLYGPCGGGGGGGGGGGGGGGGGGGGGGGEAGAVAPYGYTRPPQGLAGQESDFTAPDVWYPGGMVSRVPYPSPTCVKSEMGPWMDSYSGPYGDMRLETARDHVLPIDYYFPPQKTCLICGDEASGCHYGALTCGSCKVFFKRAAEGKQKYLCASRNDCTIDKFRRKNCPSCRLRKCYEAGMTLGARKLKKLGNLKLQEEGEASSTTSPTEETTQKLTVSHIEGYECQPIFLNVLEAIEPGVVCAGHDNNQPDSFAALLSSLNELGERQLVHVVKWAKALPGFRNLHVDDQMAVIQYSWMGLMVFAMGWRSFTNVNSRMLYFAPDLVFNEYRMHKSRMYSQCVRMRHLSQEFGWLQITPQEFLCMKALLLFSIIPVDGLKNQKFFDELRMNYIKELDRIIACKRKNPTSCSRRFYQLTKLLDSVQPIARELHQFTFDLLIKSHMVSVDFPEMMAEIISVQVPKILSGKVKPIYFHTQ

In general, AC50 refers to the concentration at which the activity in the assay is half-maximal. Take `CCON=C(CC)C1=C(O)CC(c2c(C)cc(C)cc2C)CC1=O` (stereo unspecified): the outcome in assay [1], in assay [2], in assay [4], in assay [5], in assay [6] and in assay [7] was inactive. Moreover, the result in assay [8], in [9], in assay [10], in [11], in assay [12] and in assay [13] was inactive. Moreover, the compound was called inactive in assay [14] and in assay [15]. Moreover, the AC50 in [3] is 34.9 µM (active).
As to `Cc1cc(Cl)ccc1OCC(=O)O`, the outcome in assay [1], in [2], in [3], in [5], in assay [6] and in assay [7] was inactive. Moreover, the result in [8], in assay [9], in assay [10], in assay [11], in assay [12] and in assay [13] was inactive. For the same compound, the outcome in assay [16], in assay [14], in assay [15], in assay [17] and in [18] was inactive.
Turning to `Cc1c(F)c(F)c(COC(=O)C2C(/C=C(\Cl)C(F)(F)F)C2(C)C)c(F)c1F` (stereo unspecified), the outcome in assay [2], in [4], in assay [6], in [7], in assay [19] and in [8] was inactive. Further, the call in assay [9], in assay [10], in [11], in assay [12] and in assay [15] was inactive. The AC50 is 13.8 µM (active) in assay [3], 18 µM (active) in assay [13] and 50 µM (active) in assay [14].
For the compound `CC1COC(Cn2cncn2)(c2ccc(Oc3ccc(Cl)cc3)cc2Cl)O1` (stereo unspecified), the call in [2], in [6], in [7], in [8], in assay [9] and in [10] was inactive. In addition, the compound was called inactive in [11], in assay [14], in [20] and in [15]. Further, the AC50 is 2 µM (active) in [3], 3.17 µM (active) in [4], 3.17 µM (active) in [12] and 3.17 µM (active) in assay [13].
Consider `CCNc1nc(Cl)nc(NCC)n1`, for which the outcome in assay [1], in assay [2], in [5], in assay [6], in assay [7] and in assay [19] was inactive. Further, the outcome in [8], in assay [9], in [10], in assay [11], in [12] and in assay [13] was inactive. Also, the call in assay [16], in assay [20], in assay [15] and in assay [18] was inactive. Also, the AC50 in assay [3] was 32.7 µM (active).
As for `CCOP(=S)(OCC)SCn1c(=O)oc2cc(Cl)ccc21`, the AC50 is 7.17 µM (active) in [1], 2.21 µM (active) in assay [3], 13.8 µM (active) in assay [13] and 29.9 µM (active) in assay [14]. In addition, the outcome in assay [2], in assay [5], in assay [6], in assay [7], in [19] and in [8] was inactive. In addition, the result in assay [9], in assay [10], in assay [11], in assay [12], in [16] and in assay [15] was inactive. Also, in assay [18], the compound was classed as inactive.
With `CCCCC(CC)COC(=O)c1ccccc1C(=O)OCC(CC)CCCC` (stereo unspecified), the outcome in assay [1], in assay [2], in assay [5], in assay [6], in assay [7] and in assay [8] was inactive. Further, the compound was called inactive in assay [9], in assay [10], in assay [11], in assay [12], in assay [13] and in assay [16]. The result in assay [14], in [15] and in assay [18] was inactive. The figures for the AC50 in assay [3] and in assay [4] were 9.84 µM (active) and 17.5 µM (active), respectively.

The values above are taken from PubChem BioAssay (EPA / NIEHS).
